Experimental data published in publication PMC4336329 (PLoS ONE, 2015).
Out of some 310,000 compounds screened, about 2,200 (0.71%) showed an effect of 50% or more. The effect is printed as a negative number. What follows is part of a selection rich in strong results, with near analogues and random picks from the rest.

molecular target: human ether-à-go-go-related gene (hERG) potassium channel (human, UniProt Q12809); test: primary screen, population patch clamp on CHO cells stably expressing hERG; higher = less effect of the substance
Sequence (Q12809 whole entry, looked up): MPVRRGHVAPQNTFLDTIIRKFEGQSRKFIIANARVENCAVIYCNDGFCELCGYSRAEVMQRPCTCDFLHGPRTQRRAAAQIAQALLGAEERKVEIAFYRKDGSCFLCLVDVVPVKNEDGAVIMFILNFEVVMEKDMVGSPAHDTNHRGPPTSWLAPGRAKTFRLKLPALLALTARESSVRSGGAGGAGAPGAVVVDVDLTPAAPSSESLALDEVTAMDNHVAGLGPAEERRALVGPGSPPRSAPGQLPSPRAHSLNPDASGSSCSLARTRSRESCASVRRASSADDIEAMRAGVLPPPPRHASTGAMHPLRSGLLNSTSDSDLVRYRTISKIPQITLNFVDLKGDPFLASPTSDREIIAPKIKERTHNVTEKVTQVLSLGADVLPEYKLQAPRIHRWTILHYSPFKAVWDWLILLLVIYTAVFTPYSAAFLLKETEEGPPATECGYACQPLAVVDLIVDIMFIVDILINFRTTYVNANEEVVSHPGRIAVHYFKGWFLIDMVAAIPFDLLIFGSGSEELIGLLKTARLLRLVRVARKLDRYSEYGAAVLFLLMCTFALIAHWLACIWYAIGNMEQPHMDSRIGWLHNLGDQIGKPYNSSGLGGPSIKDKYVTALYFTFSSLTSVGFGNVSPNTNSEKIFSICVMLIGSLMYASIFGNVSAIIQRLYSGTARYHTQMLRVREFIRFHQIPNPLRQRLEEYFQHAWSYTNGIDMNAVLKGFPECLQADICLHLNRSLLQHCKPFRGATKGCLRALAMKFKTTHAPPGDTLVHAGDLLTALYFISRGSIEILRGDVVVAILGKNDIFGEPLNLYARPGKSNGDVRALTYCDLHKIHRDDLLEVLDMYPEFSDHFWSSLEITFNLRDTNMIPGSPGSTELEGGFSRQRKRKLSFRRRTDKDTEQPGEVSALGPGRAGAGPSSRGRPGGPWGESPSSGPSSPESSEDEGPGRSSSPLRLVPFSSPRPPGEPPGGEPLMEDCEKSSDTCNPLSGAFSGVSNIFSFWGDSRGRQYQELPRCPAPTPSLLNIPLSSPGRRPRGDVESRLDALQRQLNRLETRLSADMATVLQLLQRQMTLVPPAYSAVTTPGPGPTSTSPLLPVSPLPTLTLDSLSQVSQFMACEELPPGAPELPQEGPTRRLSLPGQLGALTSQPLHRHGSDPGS

Structure (SMILES) | hERG current change (%, negative = inhibition) at 1uM [%]
O=C(CNCCCO)Nc1cc(C(F)(F)F)cc(NC(=O)CNCCCO)c1Cl | 9.02
CC1(C)CC(=O)C2=C(C1)N(c1ccc(F)cc1)C(N)=C(C#N)C2c1cccs1 (stereo not drawn) | 4.89
CCOC(=O)C1CCN(Cc2cn[nH]c2-c2ccc(C)cc2)CC1 | -23.6
CCOC(=O)CSc1nc2ccccc2c(=O)n1CC1CCCC1 | -63.8
CCSCc1nnc(SCC(=O)c2ccc(OC)cc2)n1C | 2.03
CCN1CCN(CC2COc3ccccc3O2)CC1.Cl (stereo not drawn) | 7.79
COc1ccc(C[C@H]2CN3C(=NC[C@@H]3Cc3ccc(O)cc3)N2C[C@H](C)NC(=O)c2ccc(C)c(Br)c2)cc1 | -60.1
COc1ccc(O)c(CN2CCC(n3nccc3NC(=O)c3ccccc3Cl)CC2)c1 | -15.4
Cc1nnc(C)c2c(C)n(C(C)c3ccccc3)c(C)c12 (stereo not drawn) | -1.28
CC(CCc1ccccc1)N(C)CC(O)c1cccc([N+](=O)[O-])c1.Cl (stereo not drawn) | -56.8
Cc1ccc(S(=O)(=O)NC(=O)NCc2ccc(Cl)cc2)cc1 | 10.1
Cc1cccn2c(=O)c3cc(C(=O)NCC4CCCO4)c(=N)n(CCc4ccccc4)c3nc12 (stereo not drawn) | -84.4
O=C(c1ccc2c(=O)n(Cc3ccc(Cl)cc3)c(=S)[nH]c2c1)N1CCCC1 | 17
O=C(NNc1ccc(-c2csnn2)cc1)c1ccccc1C(F)(F)F | 9.16
O=C(Nc1c(C(=O)N2CCC(N3CCCCC3)CC2)oc2ccccc12)c1ccc(F)cc1 | -47.7
O=C(O)Cc1ccc(O)c(F)c1 | 4.7
COc1cccc(CC2(CO)CCCN(Cc3ccc(CO)o3)C2)c1 (stereo not drawn) | -1.35
CC(C)=CCN1CCN(Cc2ccc3nsnc3c2)CC1CCO (stereo not drawn) | 4.93
CCOc1ccc(NC(=O)CN2CCC(n3cnc4cc(F)ccc43)CC2)cc1 | -71.7
CCc1nnc(NC(=O)C2CCC2)s1 | 3.46
COc1ccc(CN2CCC(C(=O)c3ccc(F)cc3)CC2)cc1 | -81
Nc1c(-c2ccc(Cl)cc2)cnc2c(-c3ccccc3)cnn12 | 18.5
Cn1nccc1C(=O)NC1CC(C)(C)Cc2c1cnn2-c1ccc(F)cc1 (stereo not drawn) | -20

Structure (SMILES) | hERG current change (%, negative = inhibition) at 1uM [%]
COc1ccc(C)cc1NC(=O)COC(=O)C1CC1 | 6.74
COc1ccc(CN2CCC(N3CC(C)OC(C)C3)CC2)c(OC)c1OC.O=C(O)C(=O)O (stereo not drawn) | 2.62
O=c1[nH]c(CN2CCN(C/C=C/c3ccccc3)CC2)nc2ccccc12 | -52.6
CCOC(=O)C1(CC2CCCCO2)CCN(Cc2ccc(OC)cc2F)CC1 (stereo not drawn) | -19.8
COCCNC(=O)c1ccc(CSc2nc3ccccc3s2)cc1 | 3.95
CC(=O)N1CCN(C2=NC(=O)C(=C3CCCCC3)S2)CC1 | -2.21
Nc1c2c(nc3ccn(-c4ccccc4)c(=O)c13)CCCCC2 | -37.1
CC(=O)c1cccc(OCC(O)CN2CCN(S(=O)(=O)c3c(F)cccc3F)CC2)c1.O=C(O)C(=O)O (stereo not drawn) | 1.4
COc1ccc(CN2CCN(Cc3cccc4nonc34)CC2CCO)c(C)c1C (stereo not drawn) | -7.13
O=C(CN1CCN(c2ccc(Cl)cc2)CC1)Nc1ccc(F)cc1 | -28.1
Cc1cc(N2CCN(S(=O)(=O)c3ccc(Br)cc3)CC2)n2ncnc2n1 | -84.8
O=c1[nH]c2ccccc2n1C1CCCCC1 | 7.5
O=C(CSc1nnc(-c2ccco2)n1Cc1ccccc1)NC(=O)NCc1ccco1 | -15.6
COc1cc(C(CCN2CCCC2)c2c(OC)cc(OC)c3c(-c4ccccc4)cc(=O)oc23)cc(OC)c1OC (stereo not drawn) | -10.9
O=C(NCCc1ccccc1)C(=O)Nc1ccc([N+](=O)[O-])cc1 | 11
CCCN(C(=O)CSc1nnc2ccccn12)C1CCS(=O)(=O)C1 (stereo not drawn) | 10.4
COc1ccc(-c2ccnc3nc(N4CCN(c5ccccc5)CC4)nn23)cc1 | 14.9
O=C(NCc1ccc(OC(F)(F)F)cc1)C1CC2Cn3c(nc4ccccc43)C2N1c1ccccc1 (stereo not drawn) | -15.8
Fc1ccc(-n2cc(CNCCc3ccncc3)c(-c3ccccc3Cl)n2)cc1 | -3.18
CCCn1nc2ccccc2c1P(=O)(N1CCOCC1)N1CCOCC1 | -0.888
CCCCCCCN1C(Nc2ccccc2)=NC[C@@H]1C | -55.2
COc1ccc[nH]c1=O | 1.28
O=C(NCc1ccco1)/C(=C/c1ccc([N+](=O)[O-])cc1)NC(=O)c1ccco1 | -50.4

Structure (SMILES) | hERG current change (%, negative = inhibition) at 1uM [%]
O=C(NC12CC3CC(CC(C3)C1)C2)c1ccc(-c2cccc(Cl)c2)o1 | 21.9
COc1ccc(-n2cc(CNC3CCOCC3)c(-c3cccc(F)c3)n2)cc1 | -1.28
CCOC(=O)C1(CCc2ccccc2)CCN(Cc2csc(C(C)=O)c2)CC1 | -33.6
Cc1cc([N+](=O)[O-])ccc1NC(=O)Nc1ccccc1F | 13
CCOC(=O)c1ccc(NC(=O)CNC(=O)c2ccccc2)cc1 | 7.06
O=C(NC1(C(F)(F)F)NC(=O)N(Cc2ccco2)C1=O)c1cccs1 (stereo not drawn) | 19.2
Cc1cc(C)c2nc(C(F)(F)F)nc(NCCCN3CCOCC3)c2c1 | 9.96
CCOC(=O)C1(CCOc2ccccc2)CCN(Cc2cc(OC)c(O)c(OC)c2)CC1 | -66.6
CCN(CC)S(=O)(=O)c1ccc(N/N=C/c2cc(OC)c(OC)cc2OC)nc1 | 17.4
CC1CCN(CCOc2ccccc2-c2ccccc2)CC1.O=C(O)C(=O)O | -8.4
CCOC(=O)C1(C)NC(c2ccccc2F)C2C(=O)N(c3cccc(C(C)=O)c3)C(=O)C21 (stereo not drawn) | 15.4
Cc1cccc(C)c1NC(=O)CNC(=O)c1ccc(N2CCCC2)c([N+](=O)[O-])c1 | -2.53
COC(=O)c1cc(NC(=O)Cc2ccc(OC)cc2)cc(C(=O)OC)c1 | 14.7
O=C(CCS(=O)(=O)c1cccs1)Nc1ccc(C(=O)NC2CCN(Cc3ccccc3)CC2)cc1 | 7.84
CN(c1ccc(C(=O)NCCSCc2ccc(Cl)cc2)cc1)S(=O)(=O)c1ccccc1 | 14.1
O=C(Nc1ccc2c(c1)OCO2)C1CC(=O)N(CCc2ccccc2)C1 (stereo not drawn) | 4.44
Cc1nc(OCc2c(C)noc2C)c2ccccc2n1 | 13.1
OCCOCCn1c(C2CCCN2c2nc(-c3ccc(F)cc3)cs2)nc2cc(C(F)(F)F)ccc21 (stereo not drawn) | -73.2
CCCn1c(SCC(=O)N2CCN(C(=O)c3ccco3)CC2)nc2ccccc2c1=O | -84.8
Cc1csc(Sc2ccc(S(=O)(=O)N3CCCC3)cn2)n1 | -2.28
Cc1cc(N2CCN(Cc3nc(-c4ccc(Cl)cc4)oc3C)CC2)cc(C)n1 | -57.8
O=C(CN1C(=O)NC2(CCCCC2)C1=O)NCCC1=CCCCC1 | 14.5
CC(C)CCN1C(Nc2ccccc2)=NC[C@@H]1Cc1ccccc1 | -15

Structure (SMILES) | hERG current change (%, negative = inhibition) at 1uM [%]
O=C(C1CC1)N1CCN(c2ccnc3cc(Cl)ccc23)CC1 | -31.6
Cc1ccc(NS(=O)(=O)c2ccccc2Cl)c2c1CC(C)(C)O2 | 6.77
CCCCN(C)C1=Nc2cccc3cccc1c23 | -54.9
Cc1sc2ncnc(NCCN3CCOCC3)c2c1C.O=C(O)C(=O)O | 9.44
COCCN(C(=O)CSc1nc2ccccc2c(=O)n1CCOC)c1c(N)n(Cc2ccccc2)c(=O)[nH]c1=O | 12.6
Cc1ccc(C)c(-n2c(-c3cccnc3)n[nH]c2=S)c1 | 18.2
CCOC(=O)C1(CCc2ccccc2)CCN(Cc2cccc3c2OCO3)CC1 | -63.7
COc1ccc(CC(=O)Nc2ccc(-c3noc(-c4ccccc4OC)n3)cc2)cc1 | -11.7
OCCC1CN(Cc2cccn2-c2ccccn2)CCN1C1CCCC1 (stereo not drawn) | 3.68
Cl.O=C(CN1CCCC1)NCc1ccccc1 | 13.4
Cc1ccc(NC(=O)/C(=C\c2cccs2)NC(=O)c2ccccc2)cc1 | -1.02
COc1ccc(CN2CCCC(C(=O)c3ccc(SC)cc3)C2)cc1Cn1cccn1 (stereo not drawn) | -68.5
CCOC(=O)c1[nH]c2ccc(F)cc2c1NC(=O)CN1CCN(C/C=C/c2ccccc2)CC1 | -77.3
CCN1C(=C(C#N)C#N)C=Cc2ccccc21 | 15.9
CCN(CC)CCCNC(=S)Nc1ccc(Br)cc1 | -8.09
O=C(CN1CCN(Cc2ccccc2)CC1)N=Nc1c(O)[nH]c2ccccc12 | -37.6
O=C(CCC(=O)N1CCOc2ccc(Cl)cc21)NCCCN1CCN(Cc2ccccc2)CC1 | -63.7
C/C(=N\NC(=O)C1(C)CC1(Br)Br)c1cccc(NC(=O)c2ccc(C)o2)c1 (stereo not drawn) | 11.8
O=S(=O)(NCC(c1ccc2c(c1)OCO2)N1CCOCC1)c1ccc(Br)cc1 (stereo not drawn) | 12.6
COc1ccc(Cc2nc3ccc(C(=O)NC(C)c4cn(C)nc4C)cc3o2)cc1 (stereo not drawn) | 9.59
CC(=O)Nc1cc2c3c(c1)CCN3C(=O)CC2 | 22.9
